Experimental data: PubChem BioAssay (Tox21)
Records with an inconclusive call do not appear. Values without a mark were called inactive. The source made the active and inactive calls. Calls follow the shape of the full dose curve. Numbered stars: 1 amine (or outer) side, 2 acyl side, 3 side chain; on linkers, the order of the positions; unused ones are H or OH. Bridge positions count the residues as written; N and C are the ends. Square brackets hold non-standard residues; d marks the D form. Peptide text beside a SMILES is read from it. I, II: the chains in the order shown. Actinocin(9to1) = Cc1c2oc3c(C)ccc(C(=O)[*:1])c3nc-2c(C(=O)[*:2])c(N)c1=O; NMeV = CN[C@H](C(=O)O)C(C)C; Sar = CNCC(=O)O

Assay: p53 small molecule agonists, cell-based qHTS assay with rat liver microsomes (AID 1963578)
Conditions: HCT-116 p53RE-bla, beta-lactamase ratio, 16 h; series mostly up to 66 µM; activation: at the top concentration
How it was run: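 Metabolic activation is supplied by rat liver microsomes with NADPH (each 0.5 mg/mL final). p53RE-bla cells incubate with compound 16 h at 37 C; reporter activity is measured by LiveBLAzer fluorescence.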
% is scaled to controls: 0 for no effect and ±100 for the full control effect.

Row | Structure (SMILES) | activation | Potency
1 | Cc1cc(C)c(N=Nc2c(O)c(S(=O)(=O)O)cc3cc(S(=O)(=O)O)ccc23)cc1C | 0.887% [at 5.99 µM] | –
2 | CC(=O)Nc1c(I)cc(I)c(C(=O)O)c1I | 0.737% [at 30.3 µM] | –
3 | C=COCCOCCOCCOC=C | -2.46% | –
4 | O=C1OC(=O)c2ccc3c4c(ccc1c24)C(=O)OC3=O | -0.0808% | –
5 | CC(=O)[O][Al][O]C(C)=O | -1.76% | –
6 | COc1ccc2cc(C=O)ccc2c1 | -1.06% [at 30.3 µM] | –
7 | Cc1occc1S | -0.0196% | –
8 | CC1(C)C(C=C(Cl)Cl)C1C(=O)OCc1cccc(Oc2ccccc2)c1 (stereo not given) | – | inactive
9 | CC[C@]1(O)C[C@@H]2CN(CCc3c([nH]c4ccccc34)[C@@](C(=O)OC)(c3cc4c(cc3OC)N(C)[C@H]3[C@@](O)(C(=O)OC)[C@H](OC(C)=O)[C@]5(CC)C=CCN6CC[C@]43[C@@H]65)C2)C1 | – | inactive
10 | CCCCN(CCO)CCO | 3.89% | –
11 | COC(OC)C(C)c1ccccc1 (stereo not given) | -1.18% | –
12 | Nc1cc(=O)[nH]c(N)n1 | -0.458% [at 30.3 µM] | –
13 | OC/C=C/CO | 2.33% | –
14 | CCCCCCCCCCCCC(=O)O | -2.08% | –
15 | Cc1ccc(S(=O)(=O)NC(=O)NC2CCCC2)cc1 | 0.406% [at 30.3 µM] | –
16 | CCCC(=O)c1ccccc1 | -0.839% | –
17 | NC(=O)c1cccc([N+](=O)[O-])c1 | 1.45% | –
18 | CC(C)c1cccc(C(C)C)c1N | 0.216% | –
19 | CCCCCCCCC1CCC(=O)O1 (stereo not given) | 3.23% | –
20 | Cc1cccc(Cl)c1 | 2.21% | –
21 | COCc1ccc(COC)cc1 | 0.699% | –
22 | OC1(c2ccc(Cl)cc2)CCNCC1 | -0.17% [at 30.3 µM] | –
23 | Cc1c2oc3c(C)ccc(C(=O)N[C@@H]4C(=O)N[C@H](C(C)C)C(=O)N5CCC[C@H]5C(=O)N(C)CC(=O)N(C)[C@@H](C(C)C)C(=O)O[C@@H]4C)c3nc-2c(C(=O)N[C@@H]2C(=O)N[C@H](C(C)C)C(=O)N3CCC[C@H]3C(=O)N(C)CC(=O)N(C)[C@@H](C(C)C)C(=O)O[C@@H]2C)c(N)c1=O (I: T[dV]P[Sar][NMeV] / II: T[dV]P[Sar][NMeV]; ester I:1-I:C, II:1-II:C; linker I:N-II:N via Actinocin(9to1)) | – | inactive
24 | C1CCCCC1 | -0.364% | –

Assay: p53 small molecule agonists, cell-based qHTS assay with human liver microsomes: qHTS cell viability counter screen (AID 1963579); also: nearly all actives have a fitted effect of over 45% in size
Conditions: p53RE-bla HCT-116 viability, ATP luminescence, 16 h, HLM; series mostly up to 66 µM; activity change, negative = cytotoxicity: at the top concentration
How it was run: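 After the 460/530 nm beta-lactamase read, CellTiter-Glo was added to the same wells and luminescence measured after 30 min at room temperature, giving viability of p53RE-bla cells treated 16 h with compounds plus microsomes and NADPH.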

Row | Structure (SMILES) | activity change, negative = cytotoxicity | Potency
25 | CCCN1CCCC[C@H]1C(=O)Nc1c(C)cccc1C | -3% [at 30.3 µM] | –
26 | Cc1ccc(NC(=O)N(C)C)cc1NC(=O)N(C)C | -8.74% | –
27 | CCN(CC)CCN | 1.1% [at 30.3 µM] | –
28 | O=[N+]([O-])c1ccccc1Nc1ccccc1 | 1.74% | –
29 | NC(=O)c1ncn([C@@H]2O[C@H](CO)[C@@H](O)[C@H]2O)c1O | 11% [at 30.3 µM] | –
30 | O=C(O)[C@@H]1[C@H]2C[C@H]3c4[nH]c5ccccc5c4CCN3C[C@@H]2CC[C@@H]1O | 17.9% [at 30.3 µM] | –
31 | O=C(O)c1ccccc1OP(=O)(O)O | -11.8% [at 30.3 µM] | –
32 | CCOC(OCC)OCC | 2.6% | –
33 | C=CCOC(=O)CCCCCC | 5.38% | –
34 | O=C(O)[C@@H](O)[C@H](O)[C@H](O)[C@@H](O)C(=O)O | 2.29% [at 30.3 µM] | –
35 | CCCCCCCCCC(C)=O | -9.83% | –
36 | COc1c2ccoc2cc2oc(=O)ccc12 | – | inactive
37 | CO[Si](C)(C)OC | -2.24% | –
38 | c1c[nH]cn1 | – | inactive
39 | Cc1ccc(C(C)c2ccc(C)c(C)c2)cc1C | 6.48% | –

Assay: p53 small molecule agonists, cell-based qHTS assay with rat liver microsomes: qHTS cell viability counter screen (AID 1963580); also: nearly all actives have a fitted effect of over 45% in size
Conditions: p53RE-bla HCT-116 + rat microsomes, ATP viability, 16 h; series mostly up to 66 µM; activity change, negative = cytotoxicity: at the top concentration
How it was run: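 Luminescent ATP readout (CellTiter-Glo, 30 min at room temperature) reports viability of p53RE-bla HCT-116 cells after 16 h at 37 C with test compounds under metabolic activation by rat liver microsomes and NADPH at 0.5 mg/mL final each.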

Row | Structure (SMILES) | activity change, negative = cytotoxicity | Potency
40 | Cc1cc(C)c(N=Nc2c(O)c(S(=O)(=O)O)cc3cc(S(=O)(=O)O)ccc23)cc1C | -1.53% [at 5.99 µM] | –
41 | CC(=O)Nc1c(I)cc(I)c(C(=O)O)c1I | -3.9% [at 30.3 µM] | –
42 | C=COCCOCCOCCOC=C | -10.6% | –
43 | O=C1OC(=O)c2ccc3c4c(ccc1c24)C(=O)OC3=O | -1.67% | –
44 | CC(=O)[O][Al][O]C(C)=O | 15.2% | –
45 | COc1ccc2cc(C=O)ccc2c1 | -0.808% [at 30.3 µM] | –
46 | Cc1occc1S | 0.887% | –
47 | CCCN1CCCC[C@H]1C(=O)Nc1c(C)cccc1C | 0.334% [at 30.3 µM] | –
48 | Cc1ccc(NC(=O)N(C)C)cc1NC(=O)N(C)C | -12.9% | –
49 | CCN(CC)CCN | -7.96% [at 30.3 µM] | –
50 | O=[N+]([O-])c1ccccc1Nc1ccccc1 | 0.0626% | –
51 | NC(=O)c1ncn([C@@H]2O[C@H](CO)[C@@H](O)[C@H]2O)c1O | -0.754% [at 30.3 µM] | –
52 | O=C(O)[C@@H]1[C@H]2C[C@H]3c4[nH]c5ccccc5c4CCN3C[C@@H]2CC[C@@H]1O | 0.508% [at 30.3 µM] | –
53 | O=C(O)c1ccccc1OP(=O)(O)O | 0.443% [at 30.3 µM] | –
54 | CCCCN(CCO)CCO | 0.411% | –
55 | COC(OC)C(C)c1ccccc1 (stereo not given) | -0.634% | –
56 | Nc1cc(=O)[nH]c(N)n1 | 3.52% [at 30.3 µM] | –
57 | CCOC(OCC)OCC | 4.85% | –

Row | Structure (SMILES) | activity change, negative = cytotoxicity | Potency
58 | C=CCOC(=O)CCCCCC | -11.8% | –
59 | O=C(O)[C@@H](O)[C@H](O)[C@H](O)[C@@H](O)C(=O)O | -4% [at 30.3 µM] | –
60 | CCCCCCCCCC(C)=O | -1.15% | –
61 | OC/C=C/CO | -11.5% | –
62 | CCCCCCCCCCCCC(=O)O | -3.57% | –
63 | CCCC(=O)c1ccccc1 | 14.5% | –
64 | NC(=O)c1cccc([N+](=O)[O-])c1 | 1.81% | –
65 | COc1c2ccoc2cc2oc(=O)ccc12 | – | inactive
66 | CC(C)c1cccc(C(C)C)c1N | -14.2% | –
67 | CCCCCCCCC1CCC(=O)O1 (stereo not given) | -3.93% | –
68 | Cc1cccc(Cl)c1 | -5% | –
69 | CO[Si](C)(C)OC | -1.37% | –
70 | COCc1ccc(COC)cc1 | 15.9% | –
71 | c1c[nH]cn1 | 7.21% | –
72 | OC1(c2ccc(Cl)cc2)CCNCC1 | -3.47% [at 30.3 µM] | –
73 | Cc1c2oc3c(C)ccc(C(=O)N[C@@H]4C(=O)N[C@H](C(C)C)C(=O)N5CCC[C@H]5C(=O)N(C)CC(=O)N(C)[C@@H](C(C)C)C(=O)O[C@@H]4C)c3nc-2c(C(=O)N[C@@H]2C(=O)N[C@H](C(C)C)C(=O)N3CCC[C@H]3C(=O)N(C)CC(=O)N(C)[C@@H](C(C)C)C(=O)O[C@@H]2C)c(N)c1=O (I: T[dV]P[Sar][NMeV] / II: T[dV]P[Sar][NMeV]; ester I:1-I:C, II:1-II:C; linker I:N-II:N via Actinocin(9to1)) | 4.13% [at 30.3 µM] | –
74 | C1CCCCC1 | -6.13% | –
75 | Cc1ccc(C(C)c2ccc(C)c(C)c2)cc1C | -12.5% | –
